Screening data from PubChem.
Hits are enriched below; roughly 31% of the tested compounds scored in any of these assays.
CYP2C9 activ: increases human cytochrome P450 2C9 activity | recombinant CYP2C9, luciferin-H conversion, luminescence; hits give high values; factor 1 = untreated enzyme, 0 = blocked | activation factor at 5 µM | 96,000 tested, 1.4% active | AID 1024;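 active = activation factor of 2 or more for CYP2C9 at a 5 µM dose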;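 also: 0 = sulfaphenazole-blocked wells and 1 = vehicle-only wells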
CYP2C19 act: activators of human cytochrome P450 2C19 | P33261 | recombinant CYP2C19, luciferin-H EGE luminescence; hits give high values; 0 = fully inhibited enzyme, 1 = untreated enzyme | activation factor at 5 µM | 96,000 tested, under 10 active | AID 1025;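 active = activation factor of at least 2 at 5 µM in the primary screen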;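 also: 0 = wells with 2.5 mM tranylcypromine and 1 = vehicle-only wells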
CYP2C19 inh: blocks human cytochrome P450 2C19; AID 778; inhibition, % at 5 µM; CYP2C19 Supersomes, luciferin-H EGE luminescence, 30 min; P33261; 96,000 tested, 21% active;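 active = CYP2C19 inhibition above a set limit at 5 µM in the primary screen, cut at about 50% in these data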;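 also: plate controls were negative control wells for no effect and 2.5 mM tranylcypromine positive control for full effect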
PLAP activator: activates human placental alkaline phosphatase; purified PLAP enzyme, luminescent substrate read-out; hits give high values; activation fold at 20 µM; 96,000 tested, 1.2% active; AID 696; in the data active = activation fold above about 2
CYP2C9 inhib: human CYP2C9 inhibition; P11712; CYP2C9 Supersomes, luciferin-H conversion, luminescence; inhibition, % at 5 µM; 96,000 tested, 20% active; AID 777;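 active = blocking of liver enzyme CYP2C9 beyond about 50% at 5 µM, limit read from the data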
The depositor's hits bear a star; · = no result given.

SMILES	CYP2C9 activ	CYP2C19 act	CYP2C19 inh	PLAP activator	CYP2C9 inhib
O=C1C2C3C=CC([C@@H]2C(=O)N1c1nccs1)C31CC1 (stereo partly drawn)	0.9	0.2	76.4*	0.9	9.2
O=C(CN(c1ccc(F)cc1)S(=O)(=O)c1ccc2c(c1)OCCO2)NCC1CCCO1 (stereo not drawn)	0.8	0.9	11.0	1.2	19.9
CCCN1C(=O)c2cc(C(=O)NCc3ccc(OC)cc3)ccc2C1O (stereo not drawn)	0.9	1	-2.7	1.1	14.9
CCCc1ccc(OCc2ccc(C(=O)N3CCN(c4ccccn4)CC3)o2)c(OC)c1	0.4	0.4	56.6*	1	57.3*
CCS(=O)(=O)Nc1ccc(C2=NN(C(=O)c3ccco3)C(c3ccc(C)cc3)C2)cc1 (stereo not drawn)	0.6	0.7	32.1	1.2	41.8
Cc1ccc(S(=O)(=O)N2CCC(C(=O)N[C@H](C(=O)N3CCN(C)CC3)C(C)C)CC2)cc1	0.9	0.9	9.7	1.7	9.2
O=C(NC1CC2CCC1C2)C1CCN(S(=O)(=O)c2ccc(-c3nn[nH]n3)cc2)CC1 (stereo not drawn)	0.1	1.2	-17.0	1.2	86.6*
COc1ccc(Nc2ncnc3c2cnn3Cc2ccccc2)cc1OC	0.3	0.2	84.4*	1.1	73.0*
Cc1cccc(NC(=O)CCSc2nc(C)cc(C)n2)c1	2.7*	0.5	52.0*	1.1	-168.9
O=C(c1cc2n(n1)C(C(F)(F)F)CC(c1ccc(F)cc1)N2)N1CCCC1 (stereo not drawn)	0.8	1	4.6	1.3	23.3
Cc1ccc2[nH]c3c(c2c1)CN(C(=O)CN1CCN(c2cccc(C)c2C)CC1)CC3	0.1	0.5	49.1	1.8	88.7*
O=C(Nc1ccccc1-c1nc2ccccc2s1)c1ccco1	0.6	0.9	13.9	1	37.8
CCOC(=O)C(CCCOc1ccccc1)C(=O)OCC	1	0.8	19.6	0.9	4.7
Cc1cc(C(F)(F)F)nn1Cc1n[nH]c(=S)n1-c1cccc(Cl)c1	1.1	1.1	-7.3	1	-10.5
CC1CN(C(=O)c2cccc(C(=O)N3CC(C)OC(C)C3)c2)CC(C)O1 (stereo not drawn)	0.8	0.9	8.1	1	20.4
CC1CN(S(=O)(=O)c2cccc(-c3csc(-c4ccccc4)n3)c2)CC(C)O1 (stereo not drawn)	0.4	0.8	20.0	1.5	57.5*
CC(CCc1ccccc1)NC(=O)c1ccncc1 (stereo not drawn)	0.1	0	99.7*	1	93.8*
Cc1cc([N+](=O)[O-])nn1CC(=O)N1CCc2ccccc2C1	0.8	0.7	27.8	0.9	22.1
COC(=O)c1c(NC(=O)CSc2nnnn2C)sc(C)c1C	0.3	0.3	65.1*	1.2	65.7*
CCOC(=O)c1c(C)oc(NC(=O)COc2ccc(Cl)cc2C)c1C#N	0.4	0.9	13.2	1.4	56.3*
CCOC(=O)c1c(NC(=O)c2cccs2)sc(C(=O)N(C)C)c1C	0.2	0.4	57.6*	0.8	77.0*
O=C(c1cccc(S(=O)(=O)N2CCCC2)c1)N1CCN(c2ccccc2F)CC1	0.2	0.1	93.1*	1.5	80.5*
COC(=O)c1ccccc1NC(=O)C1CC(=O)N(c2ccccc2)C1 (stereo not drawn)	0.9	0.8	18.7	0.8	7.9
C(=C/c1ccnc2nc(SC/C=C/c3ccccc3)nn12)/c1ccccc1	0.2	0.7	28.4	1	79.3*
COC(=O)c1cc(Br)c(=O)n(CCN2CCCC2)c1	1	0.9	7.1	1.1	3.6
SMILES	CYP2C9 activ	CYP2C19 act	CYP2C19 inh	PLAP activator	CYP2C9 inhib
C1CCCN(CCCCN2CCCCCC2)CC1	0.9	1	-3.4	0.8	7.7
Cc1ccc(-n2nnnc2SCC(=O)Nc2ccc3c(c2)COC3=O)cc1C	1	0.8	20.2	0.7	-2.6
CC(=O)c1cccc(NC(=S)NC(=O)CC(C)C)c1	0.4	0.8	15.7	0.8	55.8*
CCOC(=O)NCc1ccc2c(c1)cc(C)n2C	1	0.7	31.4	1.1	1.7
COC(=O)C1=C(C)NC(C)=C(C(=O)OC)C1c1cc2ccc(C)cc2[nH]c1=O	0.8	0.6	40.4	1.3	17.5
O=C(c1ccc(=O)[nH]c1)N(Cc1ccco1)C1(C(=O)NC2CCCC2)CCCCC1	1.1	1.1	-13.4	1.4	-11.6
COc1ccc2c(c1)[nH]c1c(=O)n(Cc3ccccn3)cnc12	0.5	0.6	44.0	0.8	51.0*
CC1=CC(C)(C)N2C(=O)C3(SCC(=O)N3c3ccc(O)cc3)c3cc(C)cc1c32 (stereo not drawn)	0	0.1	87.2*	1.3	97.2*
COC(=O)C(NC(=O)c1ccccc1)c1ccccc1 (stereo not drawn)	0.9	0.7	32.9	0.9	10.0
COc1ccc(N(CC(=O)NCc2ccco2)S(C)(=O)=O)cc1OC	0.5	0.2	82.8*	1	49.5
